Experimental data reported in ChEMBL document CHEMBL3988442, “University of Dundee, Small-Polar-MMV Screening Library” (2021).
For some assays here: Potency and affinity values are given separately.

How the values were obtained:
Parameters in all cases: scale not given: direction of the effect not stated beside the values
[1] = target: Protein translocase subunit SecA (Escherichia coli (strain K12)) (UniProt P10408); test: Assay to Identify E. coli SecA ATPase Inhibitors; type: functional; conditions: 30 µM
Protein translocase subunit SecA (Escherichia coli (strain K12)), sequence (P10408 whole entry): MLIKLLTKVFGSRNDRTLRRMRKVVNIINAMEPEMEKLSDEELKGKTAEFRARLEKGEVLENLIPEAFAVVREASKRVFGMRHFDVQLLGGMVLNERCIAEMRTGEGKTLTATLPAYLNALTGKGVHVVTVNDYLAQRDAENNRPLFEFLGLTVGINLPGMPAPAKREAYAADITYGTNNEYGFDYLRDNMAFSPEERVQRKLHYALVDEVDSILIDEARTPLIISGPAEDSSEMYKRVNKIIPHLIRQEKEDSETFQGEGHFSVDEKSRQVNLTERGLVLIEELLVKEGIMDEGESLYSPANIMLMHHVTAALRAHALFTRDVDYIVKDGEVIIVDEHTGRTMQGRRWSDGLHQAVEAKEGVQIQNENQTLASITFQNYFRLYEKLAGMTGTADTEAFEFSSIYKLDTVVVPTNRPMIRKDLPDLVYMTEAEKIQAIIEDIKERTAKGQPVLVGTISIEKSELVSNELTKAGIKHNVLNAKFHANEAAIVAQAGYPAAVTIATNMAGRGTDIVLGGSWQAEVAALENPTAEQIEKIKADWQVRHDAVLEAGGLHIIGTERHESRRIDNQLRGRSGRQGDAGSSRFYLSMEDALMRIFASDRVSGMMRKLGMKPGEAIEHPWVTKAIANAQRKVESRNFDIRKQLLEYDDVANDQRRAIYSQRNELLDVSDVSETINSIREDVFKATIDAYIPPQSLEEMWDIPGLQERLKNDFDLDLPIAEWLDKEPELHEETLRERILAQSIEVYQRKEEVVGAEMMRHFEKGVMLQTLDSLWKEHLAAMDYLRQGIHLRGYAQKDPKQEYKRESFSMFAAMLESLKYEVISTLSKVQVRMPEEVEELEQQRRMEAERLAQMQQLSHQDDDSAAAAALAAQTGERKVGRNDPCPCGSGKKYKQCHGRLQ

[2] = target: T1, Ubiquitin-activating enzyme e1, putative (Leishmania donovani (strain BPK282A1)) (UniProt E9BSI1); test: Leishmania donovani Ubiquitin Activating Enzyme (LdE1); type: functional; conditions: 30 µM
T1 sequence (whole entry): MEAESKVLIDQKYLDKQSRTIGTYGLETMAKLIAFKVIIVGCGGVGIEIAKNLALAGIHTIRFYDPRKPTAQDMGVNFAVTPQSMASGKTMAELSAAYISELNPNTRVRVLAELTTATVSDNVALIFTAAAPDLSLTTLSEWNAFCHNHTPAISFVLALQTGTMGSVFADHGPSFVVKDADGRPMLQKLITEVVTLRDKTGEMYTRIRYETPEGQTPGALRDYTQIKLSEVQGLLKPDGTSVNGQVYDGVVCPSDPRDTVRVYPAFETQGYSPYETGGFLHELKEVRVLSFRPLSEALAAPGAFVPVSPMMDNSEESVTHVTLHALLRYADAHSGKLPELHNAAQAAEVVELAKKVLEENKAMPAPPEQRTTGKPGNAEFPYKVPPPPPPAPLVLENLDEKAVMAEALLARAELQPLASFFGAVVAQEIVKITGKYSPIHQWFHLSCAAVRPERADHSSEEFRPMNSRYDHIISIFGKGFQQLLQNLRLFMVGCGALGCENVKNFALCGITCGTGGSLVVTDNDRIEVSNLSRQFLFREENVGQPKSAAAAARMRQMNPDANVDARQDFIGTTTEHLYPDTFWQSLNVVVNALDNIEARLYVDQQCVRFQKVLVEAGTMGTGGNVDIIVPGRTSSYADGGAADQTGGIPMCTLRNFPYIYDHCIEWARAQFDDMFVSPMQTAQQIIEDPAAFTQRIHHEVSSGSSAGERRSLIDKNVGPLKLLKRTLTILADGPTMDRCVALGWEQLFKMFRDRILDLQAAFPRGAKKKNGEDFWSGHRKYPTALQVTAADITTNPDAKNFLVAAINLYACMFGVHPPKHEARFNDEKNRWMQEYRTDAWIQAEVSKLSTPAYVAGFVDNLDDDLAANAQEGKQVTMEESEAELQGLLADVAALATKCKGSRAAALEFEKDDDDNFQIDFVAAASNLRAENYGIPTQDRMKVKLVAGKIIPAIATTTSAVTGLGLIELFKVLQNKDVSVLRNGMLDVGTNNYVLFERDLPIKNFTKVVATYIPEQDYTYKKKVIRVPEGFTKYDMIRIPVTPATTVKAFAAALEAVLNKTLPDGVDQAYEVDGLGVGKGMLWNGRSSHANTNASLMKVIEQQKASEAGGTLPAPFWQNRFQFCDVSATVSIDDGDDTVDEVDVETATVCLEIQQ

[3] = target: AMP-activated protein kinase, AMPK (Homo sapiens) (UniProt P54646+O43741+P54619+Q9UGJ0+Q9Y478+Q13131+Q9UGI9); test: AMP-dependent Kinase enzyme assay. An in vitro enzyme assay that detects ADP turnover that is directly proportional to AMPK activity. This uses naive AMPK that is activated during the assay with MK-8722; type: functional; conditions: 30 µM
[4] = target: Sialic acid-binding Ig-like lectin 9 (Homo sapiens) (UniProt Q9Y336); test: Hs-Siglec9 ALPHAscreen SOP 20170721; conditions: 10 µM
Sialic acid-binding Ig-like lectin 9 (Homo sapiens), sequence (Q9Y336 whole entry): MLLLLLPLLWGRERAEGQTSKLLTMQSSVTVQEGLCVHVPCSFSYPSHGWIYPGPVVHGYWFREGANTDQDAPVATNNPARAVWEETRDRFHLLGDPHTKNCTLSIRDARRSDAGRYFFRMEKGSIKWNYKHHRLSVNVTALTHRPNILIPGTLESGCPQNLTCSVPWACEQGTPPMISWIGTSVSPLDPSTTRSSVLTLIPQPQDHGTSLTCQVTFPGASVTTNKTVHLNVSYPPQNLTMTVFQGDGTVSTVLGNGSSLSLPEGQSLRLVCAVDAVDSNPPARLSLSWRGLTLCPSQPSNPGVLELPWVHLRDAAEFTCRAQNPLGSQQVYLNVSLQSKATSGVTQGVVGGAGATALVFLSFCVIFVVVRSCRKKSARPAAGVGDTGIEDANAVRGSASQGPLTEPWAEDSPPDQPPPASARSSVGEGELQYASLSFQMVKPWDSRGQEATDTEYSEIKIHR

Trypanosoma cruzi = test: Trypanosoma cruzi phosphomannomutase and mannose-1-phosphate guanylyltransferase assay; type: functional; conditions: 10 µM
[5] = target: T2, Arginase-2, mitochondrial (Homo sapiens) (UniProt P78540); test: in vitro enzyme assay to detect the production of urea directly proportional to the activity of Arginase II; type: functional; conditions: 33.3 µM; note: in the data most compounds retested in dose-response had high values
T2 sequence (whole entry): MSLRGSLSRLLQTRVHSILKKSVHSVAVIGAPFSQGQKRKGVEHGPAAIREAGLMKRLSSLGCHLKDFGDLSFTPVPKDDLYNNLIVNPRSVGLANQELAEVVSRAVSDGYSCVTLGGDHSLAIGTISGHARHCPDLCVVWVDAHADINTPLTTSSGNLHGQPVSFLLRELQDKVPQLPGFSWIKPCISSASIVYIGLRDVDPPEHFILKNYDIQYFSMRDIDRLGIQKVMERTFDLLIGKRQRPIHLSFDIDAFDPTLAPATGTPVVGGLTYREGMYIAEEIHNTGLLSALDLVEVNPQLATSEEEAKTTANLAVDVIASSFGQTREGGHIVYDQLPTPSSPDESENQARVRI

[6] = target: T3, Proteasome subunit beta (Trypanosoma cruzi) (UniProt O96673); test: Trypanosoma cruzi proteasome chymotrypsin-like activity (TcProtChymo) assay.; note: in the data most compounds retested in dose-response had high values; type: functional; conditions: 9.37 µM
T3 sequence (whole entry): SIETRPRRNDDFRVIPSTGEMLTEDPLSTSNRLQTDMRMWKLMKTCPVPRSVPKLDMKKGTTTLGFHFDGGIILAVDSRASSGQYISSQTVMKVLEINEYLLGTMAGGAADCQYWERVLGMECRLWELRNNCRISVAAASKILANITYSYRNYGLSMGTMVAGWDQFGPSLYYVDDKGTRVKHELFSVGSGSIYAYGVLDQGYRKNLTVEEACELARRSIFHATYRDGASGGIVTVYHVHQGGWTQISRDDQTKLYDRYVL

Homo sapiens = organism: Homo sapiens; test: To identify inhibition of the IFN signalling (Jak-Stat) pathway via expression of an eGFP reporter gene under the control of an IFN-stimulated response element (ISRE) containing MxA promoter.; type: functional; conditions: 30 µM
[7] = target: T4, Tyrosyl-tRNA synthetase, putative (Trypanosoma cruzi (strain CL Brener)) (UniProt Q4DSP6); test: Trypanosoma cruzi tyrosyl tRNA synthetase (TcYRS) _High Tyrosine SOP; type: functional; conditions: 30 µM; note: in the data most compounds retested in dose-response had high values
T4 sequence (whole entry): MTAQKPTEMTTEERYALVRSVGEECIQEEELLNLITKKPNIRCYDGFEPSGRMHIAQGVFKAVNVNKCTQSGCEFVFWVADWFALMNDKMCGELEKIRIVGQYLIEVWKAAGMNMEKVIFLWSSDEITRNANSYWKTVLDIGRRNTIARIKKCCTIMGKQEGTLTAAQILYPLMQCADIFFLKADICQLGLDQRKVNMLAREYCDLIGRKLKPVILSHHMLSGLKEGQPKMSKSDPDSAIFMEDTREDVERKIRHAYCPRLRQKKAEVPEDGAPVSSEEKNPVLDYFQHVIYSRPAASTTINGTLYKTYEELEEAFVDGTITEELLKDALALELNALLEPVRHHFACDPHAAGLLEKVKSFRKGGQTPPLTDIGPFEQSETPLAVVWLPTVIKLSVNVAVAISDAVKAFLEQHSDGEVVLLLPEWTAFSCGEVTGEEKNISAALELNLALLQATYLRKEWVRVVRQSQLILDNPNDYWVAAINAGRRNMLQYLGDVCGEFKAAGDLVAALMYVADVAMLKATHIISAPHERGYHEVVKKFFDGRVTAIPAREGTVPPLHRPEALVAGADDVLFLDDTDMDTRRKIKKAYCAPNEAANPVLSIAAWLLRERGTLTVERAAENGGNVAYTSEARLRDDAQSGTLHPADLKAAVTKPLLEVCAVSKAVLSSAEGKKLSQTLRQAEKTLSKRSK

[8] = target: T4, Tyrosyl-tRNA synthetase, putative (Trypanosoma cruzi (strain CL Brener)); test: Trypanosoma cruzi tyrosyl tRNA synthetase (TcYRS) SOP; type: functional; conditions: 30 µM
[9] = target: Chromo domain-containing protein 1 (Saccharomyces cerevisiae (strain ATCC 204508 / S288c) (Baker's yeast)) (UniProt P32657); test: ScCHD-1 Enzyme Inhibition Assay; type: functional; conditions: 30 µM; note: in the data most compounds retested in dose-response had high values
Chromo domain-containing protein 1 (Saccharomyces cerevisiae (strain ATCC 204508 / S288c) (Baker's yeast)), sequence (P32657 whole entry, the tested form may be a part): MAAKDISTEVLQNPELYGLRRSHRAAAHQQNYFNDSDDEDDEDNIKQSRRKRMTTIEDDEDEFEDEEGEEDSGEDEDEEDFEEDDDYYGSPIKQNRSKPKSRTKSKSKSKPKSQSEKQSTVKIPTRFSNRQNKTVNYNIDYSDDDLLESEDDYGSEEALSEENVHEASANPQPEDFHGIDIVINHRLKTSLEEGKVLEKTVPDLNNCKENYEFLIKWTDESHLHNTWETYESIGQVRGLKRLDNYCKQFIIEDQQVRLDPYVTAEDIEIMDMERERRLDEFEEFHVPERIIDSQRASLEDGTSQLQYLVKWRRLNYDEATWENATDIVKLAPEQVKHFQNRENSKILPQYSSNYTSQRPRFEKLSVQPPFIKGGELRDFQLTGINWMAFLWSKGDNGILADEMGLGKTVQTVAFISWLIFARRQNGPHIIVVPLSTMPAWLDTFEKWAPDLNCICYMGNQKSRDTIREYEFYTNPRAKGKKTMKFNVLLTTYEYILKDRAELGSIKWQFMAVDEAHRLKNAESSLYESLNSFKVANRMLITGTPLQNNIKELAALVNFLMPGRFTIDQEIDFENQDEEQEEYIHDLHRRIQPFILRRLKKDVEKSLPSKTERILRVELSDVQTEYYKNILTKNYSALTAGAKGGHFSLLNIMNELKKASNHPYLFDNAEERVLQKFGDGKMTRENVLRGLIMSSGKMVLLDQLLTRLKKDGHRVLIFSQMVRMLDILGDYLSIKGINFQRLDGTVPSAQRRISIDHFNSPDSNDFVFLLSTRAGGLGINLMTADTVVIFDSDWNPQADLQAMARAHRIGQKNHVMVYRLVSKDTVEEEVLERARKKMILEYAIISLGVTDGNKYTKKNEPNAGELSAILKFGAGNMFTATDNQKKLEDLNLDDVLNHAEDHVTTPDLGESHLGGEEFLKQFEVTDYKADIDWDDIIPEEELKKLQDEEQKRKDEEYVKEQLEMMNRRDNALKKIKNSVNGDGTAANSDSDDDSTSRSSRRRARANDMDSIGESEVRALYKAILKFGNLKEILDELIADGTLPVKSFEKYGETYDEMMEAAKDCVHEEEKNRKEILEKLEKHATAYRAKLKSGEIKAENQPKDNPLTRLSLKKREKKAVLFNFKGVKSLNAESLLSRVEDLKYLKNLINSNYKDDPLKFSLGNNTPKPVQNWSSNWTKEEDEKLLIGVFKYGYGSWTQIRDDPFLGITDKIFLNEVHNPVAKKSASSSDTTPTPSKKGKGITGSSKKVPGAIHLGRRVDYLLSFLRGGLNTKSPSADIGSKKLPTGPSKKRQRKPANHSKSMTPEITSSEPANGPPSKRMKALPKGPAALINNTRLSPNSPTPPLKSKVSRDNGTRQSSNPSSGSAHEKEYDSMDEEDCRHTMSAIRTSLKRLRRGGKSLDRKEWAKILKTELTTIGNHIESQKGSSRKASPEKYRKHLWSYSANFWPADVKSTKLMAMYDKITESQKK

SMILES | Percent Effect [1] | Percent Effect [2] | Percent Effect [3] | Percent Effect [4] | Percent Effect (Trypanosoma cruzi) | Percent Effect [5] | Percent Effect [6] | Percent Effect (Homo sapiens) | Percent Effect [7] | Percent Effect [8] | Percent Effect [9]
O=C(COc1ccc(C(F)(F)F)cc1)NS(=O)(=O)c1cccnc1 | -0.269% | 0% | 4.15% | -3.63% | -1.5% | 0.383% | 3.84% | -6.19% | -1.47% | -4.88% | 4.47%
CC1CCN(CCCNS(=O)(=O)c2cccc(F)c2)CC1 | -4.57% | 7.79% | 0.601% | 5.46% | -2.46% | -13.8% | 0.166% | -11.1% | 5.38% | 13.6% | -2.91%
CCc1nccn1C1CCCN(C(=O)c2ccc3c(c2)OCO3)C1 (stereo unspecified) | -3.94% | -2.6% | 8.35% | -3.25% | -3.93% | -3.2% | 1.01% | 25.9% | -1.94% | -4.88% | -7.3%
CC(C)C(C(=O)N1CCN(Cc2ccncc2)CC1)n1cncn1 (stereo unspecified) | -4.08% | 7.79% | 4.2% | 5.43% | 0.0983% | -11% | 3.83% | -1.24% | 3.23% | 11.1% | 2.61%
COCC(=O)N1CCN(C(=O)c2scnc2C)CC1 | -4.41% | 7.89% | 1.74% | 5.01% | 2.82% | -4.73% | 12.4% | 19.8% | 1.06% | 10.4% | 0.643%
c1nc(CCC2CCCN2)cc(N2CCCOCC2)n1 (stereo unspecified) | -4.1% | 9.46% | 11.8% | -4.56% | -6.13% | -3.02% | 9.36% | 10.3% | 3.23% | 6.49% | -5.74%
Cc1cnc(CN(C)CC2CCCN2c2cccnn2)cn1 (stereo unspecified) | 1.21% | 15.6% | -9.07% | -13.5% | 1.27% | -5.26% | 17.1% | 4.87% | 6.67% | 25.9% | -25.4%
c1ccc(CN2CC[C@@H]3O[C@H](COCc4ccncc4)CC[C@@H]32)nc1 | -0.0418% | 10.7% | -4.7% | -5.18% | -8.46% | 5.83% | 9.07% | -4.23% | 4.25% | 8.97% | -2.83%
CCCc1noc(CN(C)C(=O)C2COc3ccccc3C2)n1 (stereo unspecified) | -2.56% | 7.79% | -0.0483% | 4.75% | -3.25% | -30.3% | 14.1% | -15.6% | 5.38% | 16.1% | -3.26%
CC(C)c1nccn1C1CCCN(C(=O)c2cnc[nH]2)C1 (stereo unspecified) | -5.4% | 10.5% | -5.59% | 16.2% | 5.32% | 0.719% | 10.1% | -0.618% | 5.42% | 16.1% | -3.38%
CN(C)C(=O)CN1C[C@@H]2CC[C@H](C1)N(Cc1cccc(Cl)c1Cl)C2 | 6.03% | 2.74% | 1.3% | -0.255% | 2.58% | -19.6% | 22.5% | 14% | 10.4% | 25.9% | 0.27%
O=C(Cn1cc(I)cn1)Nc1cccnc1 | -7.8% | 0% | 2.58% | 6.82% | 1.85% | -10.7% | 16.4% | 4.4% | 3.19% | 7.79% | -7.88%
COc1ncccc1C(=O)N1CC[C@H]2C[C@@H](C)O[C@@H]2C1 | -0.702% | 17.3% | 0.286% | -4.21% | -0.589% | -6.51% | 15.5% | -1.15% | 3.17% | 10.3% | -9.15%
CC1=Nc2c(c(=O)[nH]n2C(C)C)C(c2ccc(F)c(F)c2)S1 (stereo unspecified) | -5.53% | -6.67% | 8.28% | 12.2% | -0.197% | 1.58% | 9.8% | 34% | 18% | 20.5% | 2.07%
Brc1cc2c(cc1CN1CCC(N3CCCCC3)CC1)OCCO2 | -3.24% | -1.39% | -9.98% | -5.8% | -0.291% | 5.74% | 10.7% | 2.68% | 5.26% | 10.3% | -2.58%
COC(=O)CCC(=O)N1CCc2[nH]nc(-c3ccc4c(c3)OCO4)c2C1 | -2.09% | 8.11% | 6.85% | 21.3% | 5.18% | 11.2% | 0.258% | -7.33% | 2.15% | 6.17% | -11.9%
